The list is not random: actives were taken first. Their share in the collection is about 2.6%.
TRPV1 potentiator – enhances activation of the human vanilloid receptor TRPV1; Q8NER1; TRPV1-expressing cells, Fluo-8 calcium influx, capsaicin EC20 potentiation; potentiation, % at 8.33 µM; 320,000 compounds, 0.02% hits; AID 540277; in the data active = potentiation above about 80%; inconclusive = between about 30% and that limit; note: 0% is about no effect
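Cells expressing TRPV1 were dye-loaded with Fluo-8 and read kinetically: 10 s baseline, 3 min after compound (agonist portion), then 2 min after EC20 capsaicin (allosteric enhancer portion). Calcium-bound dye fluorescence at 480/520 nm.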
p53 reactivation – mutant p53 re-activation in reporter cells; 320,000 compounds, 0.063% hits; Potency, µM (top dose mostly 92.2 µM), for the others: at the top dose activity change, positive = activation, usual class: activators; AID 504706; H1299 p53-A138V BP100-luciferase reporter, luminescence, 24 h; active = well fitted activation curve with a large enough effect; inconclusive = small, poorly fitted or top-dose-only effect; inactive = no such curve, though single readings can be large or run the other way; note: potency is the fitted concentration of half-maximal effect; % of control where 0% means no effect; nearly all actives have a fitted effect of over 45% in size
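H1299 (p53-null), stable ts p53-A138V + BP100-Luc; 1000 cells/well, Opti-MEM/10% FBS; cpd 4 pt, 1:5; 24 h, 37 deg C, 5% CO2; detection reagent 10 min RT; luminescence.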
ClpP mod – qHTS Assay for Activators of ClpP; Potency, µM (titrated, usually from 57.5 µM), for inactives: top-dose activity change, negative = active; AID 651965, 2013; 340,000 compounds, 1.9% hits; purified B. subtilis ClpP, FRET peptide cleavage, 20 min; ATP-dependent Clp protease proteolytic subunit (Bacillus subtilis (strain 168)), P80244; active = well fitted falling curve with a large enough effect; inconclusive = small, poorly fitted or top-dose-only effect; inactive = no such curve, though single readings can be large or run the other way; note: potency is the fitted concentration of half-maximal effect; the source files actives as falling curves though it sought activators and does not explain the sign; nearly all actives have a fitted effect of over 65% in size
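Purified B. subtilis ClpP, 10 microg/mL final in Tris/HCl pH8 with KCl, BSA, glycerol and Tween-20, cleaved an Abz/nitrotyrosine-quenched decapeptide. Fluorescence (ex 320, em 430) was read at 0 and 20 min at room temperature. Delta was normalized to 5.8 microM ADEP and DMSO/no-enzyme controls.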
KCNH2 WT inh – blocks the wildtype human KCNH2 potassium channel. Q12809. 340,000 compounds, 0.37% hits. U2OS, BacMam KCNH2, thallium flux FluxOr; hits give low values. activity change, % at 1.84 µM;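 active = maximum activity change below -70%; inconclusive = maximum activity change between -70% and -50%; inactive = maximum activity change above -50%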; note: % is set by controls: 0 for no effect and ±100 for the full control effect
Target sequence (Q12809 whole entry, looked up): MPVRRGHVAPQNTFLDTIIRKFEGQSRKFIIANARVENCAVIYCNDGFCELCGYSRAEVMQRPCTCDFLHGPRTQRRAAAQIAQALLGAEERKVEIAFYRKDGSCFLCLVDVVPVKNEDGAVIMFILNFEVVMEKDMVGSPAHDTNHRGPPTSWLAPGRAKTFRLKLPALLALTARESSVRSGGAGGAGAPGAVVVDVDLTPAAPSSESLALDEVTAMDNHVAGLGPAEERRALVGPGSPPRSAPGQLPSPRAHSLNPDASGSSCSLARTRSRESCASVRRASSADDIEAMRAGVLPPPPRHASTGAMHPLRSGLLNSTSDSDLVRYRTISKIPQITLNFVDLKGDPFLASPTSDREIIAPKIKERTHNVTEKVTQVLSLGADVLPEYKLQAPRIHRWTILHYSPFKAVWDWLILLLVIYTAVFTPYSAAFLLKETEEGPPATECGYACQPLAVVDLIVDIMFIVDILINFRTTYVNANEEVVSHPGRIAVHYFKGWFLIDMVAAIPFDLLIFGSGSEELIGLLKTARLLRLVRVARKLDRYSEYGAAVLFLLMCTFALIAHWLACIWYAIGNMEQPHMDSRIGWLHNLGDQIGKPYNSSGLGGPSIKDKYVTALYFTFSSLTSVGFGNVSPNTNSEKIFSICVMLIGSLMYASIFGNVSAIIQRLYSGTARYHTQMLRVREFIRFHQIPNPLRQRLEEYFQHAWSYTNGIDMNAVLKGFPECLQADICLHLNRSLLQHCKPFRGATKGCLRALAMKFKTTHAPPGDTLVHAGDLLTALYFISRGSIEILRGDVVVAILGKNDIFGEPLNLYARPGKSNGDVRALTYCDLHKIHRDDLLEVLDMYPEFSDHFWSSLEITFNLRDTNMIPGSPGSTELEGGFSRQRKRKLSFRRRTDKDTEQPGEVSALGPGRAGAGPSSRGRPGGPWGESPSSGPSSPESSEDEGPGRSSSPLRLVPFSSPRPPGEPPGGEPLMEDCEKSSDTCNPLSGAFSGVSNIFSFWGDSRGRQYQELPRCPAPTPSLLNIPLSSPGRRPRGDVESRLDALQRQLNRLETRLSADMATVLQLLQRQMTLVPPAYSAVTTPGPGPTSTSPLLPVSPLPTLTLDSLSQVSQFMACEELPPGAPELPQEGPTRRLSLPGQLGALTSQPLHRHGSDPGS
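U2OS cells were transduced with wild-type KCNH2 virus (2.03 x 10^8 / mL) for 4 h at room temperature, then cultured overnight at 37 C. Thallium flux was read with FluxOr dye. Rate constants were normalized to DMSO controls.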
TRPV1 ag – agonists of human vanilloid receptor 1 (TRPV1) | AID 540275 | activation, % at 8.33 µM | Q8NER1 | TRPV1-expressing cells, Fluo-8 calcium influx, agonist mode | 320,000 compounds, 0.19% hits; in the data active = activation above about 80%; inconclusive = between about 30% and that limit; note: 0% is about no effect
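Fluo-8 calcium influx in TRPV1-expressing cells, kinetic read (ex 480/em 520 nm). Compound added and read 3 min for agonist activity, followed by capsaicin at EC20 final and 2 min further read for enhancement.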
KCNH2 3.1 inh – KCNH2 3.1 (human) potassium channel inhibition. U2OS KCNH2 3.1, thallium flux FluxOr; hits give low values. activity change, % (tested at about 1.8 µM). 340,000 compounds, 0.95% hits;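 active = maximum activity change below -70%; inconclusive = maximum activity change from -70% to -50%; inactive = maximum activity change above -50%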;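 note: thallium influx rate constant from kinetic fluorescence after stimulation buffer; % is set by controls: 0 for no effect and ±100 for the full control effect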
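U2OS cells transduced with KCNH2 3.1 mutant virus (1.77 x 10^8 /mL, 4 h), plated overnight at 37 C, loaded 45 min with FluxOr dye plus Red40 quencher. Thallium flux rate constant from kinetic reads after stimulation buffer, normalised to controls.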
Starred values were filed as active, the others as inactive; ? = inconclusive; nt = not tested or not shown; ! = not active in a repeat.

SMILES	TRPV1 potentiator	p53 reactivation	ClpP mod	KCNH2 WT inh	TRPV1 ag	KCNH2 3.1 inh
O=C(Nc1ccc(F)cc1)N(Cc1cccs1)Cc1cc2cc3c(cc2[nH]c1=O)OCO3	-5	-4%	32µM*	-6	-1	-9
CCN1CCN(CCCNC(=O)Cn2c(-c3cccs3)cc3cc(Cl)ccc32)CC1	nt	nt	32µM*	nt	nt	nt
COc1ccc(C(=O)C2CCCN(C/C=C/c3ccccc3OC)C2)c(OC)c1 (configuration not stated)	-4	-3%	nt	29	8	-71*
COCCCn1c(SCC(=O)Nc2ccc(C)cc2)nc2ccccc2c1=O	-5	10%	nt	3	24	-14
COCCNC(=O)C1(C)CCCN(Cc2noc(-c3ccccc3OC)n2)C1 (configuration not stated)	nt	nt	-13%	nt	nt	nt
Cc1cnc(CN2CCc3c([nH]c4ccccc34)C2C2CCCCC2)[nH]1 (configuration not stated)	11	4%	nt	9	0	-72*
Cc1c(Cl)cccc1NC(=O)c1cc2sccc2n1Cc1ccc(F)cc1	nt	nt	-15%	nt	nt	nt
CCCN(C(=O)c1cc2c(s1)-c1ccccc1SC2)c1ccccc1F	nt	nt	32µM*	nt	nt	nt
COc1ccc2[nH]c(=O)c(-c3nnn(-c4ccc(F)cc4)n3)cc2c1	nt	nt	-11%	-7	nt	5
O=C(CN1CCOCC1)NNc1c2ccccc2nc2ccccc12	-5	0%	nt	13	0	-19
CCCOc1ccc(Cc2nn3c(=O)/c(=C/c4ccco4)sc3nc2=O)cc1	-33	-1%	1%	4	-1	5
COc1ccc(NC(=O)c2ccccc2OCC(=O)Nc2ccc(Br)cc2)cc1	nt	nt	-19%	nt	nt	nt
CCc1ccc(NC(=O)C(=O)NCCN2CCN(C(=O)c3ccc(OC)cc3)CC2)cc1	nt	nt	0%	31	nt	-97*
CCOc1ccc(CNC(=O)CSc2nnc(C)c3c(C)n(-c4ccccc4)nc23)cc1	nt	nt	1%	nt	nt	nt
Cc1ccc(-c2nc3ccc(Br)cn3c2Cc2cccc(Cl)c2)cc1	nt	nt	-3%	nt	nt	nt
CCOC(=O)c1cc(Cl)c2c(ccc3ccccc32)n1	nt	nt	-12%	4	nt	5
CCCCOc1ccc(C(=O)N/C(=C\c2ccc(OC)cc2)C(=O)OCc2ccco2)cc1	14	9%	-3%	-11	-3	1
COc1ccc(NC(=O)Nc2nnc(-c3cccs3)s2)cc1	26	27%	-5%	13	1	1
NS(=O)(=O)c1ccc(CCNC(=O)C2CCCN2C(=O)OCc2ccccc2)cc1 (configuration not stated)	6	6%	32µM*	7	-2	-8
Cc1ccc(S(=O)(=O)N2CCCC(c3nc4c(nnn4Cc4ccc(OC(F)(F)F)cc4)c(=O)[nH]3)C2)cc1 (configuration not stated)	nt	nt	-1%	nt	nt	nt
COc1ccc(-n2nc(C(=O)Nc3ccc(C)cn3)c3c4ccccc4n(C)c3c2=O)cc1Cl	nt	nt	-11%	nt	nt	nt
COc1cc(/C=N/Nc2nc3c(c(=O)n(C)c(=O)n3C)n2Cc2ccccc2)ccc1OC(=O)c1ccco1	5	24%	32µM*	3	-4	3
Cc1ccc(C(=O)N/C(=C\c2ccc([N+](=O)[O-])cc2)C(=O)NCCc2ccccc2)cc1	4	1%	-1%	-20	-2	-96*
CC1CCCN(S(=O)(=O)c2ccc(NC(=O)c3nc(SC(C)C)ncc3Cl)cc2)C1 (configuration not stated)	nt	nt	-3%	nt	nt	nt
O=C(O)COc1ccccc1/C=C1\C(=O)Nc2ccc(Br)cc21	2	nt	25µM*	-19	-1	-7
SMILES	TRPV1 potentiator	p53 reactivation	ClpP mod	KCNH2 WT inh	TRPV1 ag	KCNH2 3.1 inh
CCOC(=O)c1c(NC(=O)c2nn(CC)cc2Br)sc2c1CCCCC2	-16	7%	28µM*	0	4	-7
COc1ccc(CCc2nnc(CCC(=O)N(C)Cc3ccncc3C)o2)cc1	-1	7%	0%	1	2	-72*
O=C1CSC(=S)N1Nc1ccccc1	nt	nt	nt	3	nt	2
O=C(Nc1ccc2oc(=O)ccc2c1)c1ccco1	-6	8%	28µM*	-13	6	5
COc1ccc2c(=O)c(-c3ccc(OC)c(OC)c3)coc2c1	11	5%	3%	-1	25	-12
COc1ccc(CC(N)c2csc(NC(=O)Nc3ccccc3-c3ccccc3)n2)cc1 (configuration not stated)	nt	nt	-29%	nt	nt	nt
CCOc1ccc(C(C)NC(=O)CCC(=O)O)cc1 (configuration not stated)	-3	4%	28µM*	2	3	-1
NC(=O)c1c(N)sc2c1CCCC2	5	15%	-8%	8	6	12
O=c1c2ccccc2[nH]c(=S)n1CCCN1CCN(c2ccccc2F)CC1	-6	1%	-4%	-70*	28	13
CCCCn1c(O)c(N=Nc2ccccn2)c2ccccc21	-15	2%	-3%	-2	?	-7
Cc1c(C(=O)NCc2ccccc2Cl)sc2nc3n(c(=O)c12)CCCCC3	nt	nt	-12%	nt	nt	nt
CCN(C(=O)Cn1nnc2sc3c(c2c1=O)CCC(C(C)(C)C)C3)c1cccc(C)c1 (configuration not stated)	nt	nt	2%	nt	nt	nt
CCOc1cc(S(=O)(=O)NCCc2ccccc2C)c(OCC)cc1-n1cnnn1	1	-7%	32µM*	-15	-1	-12
OCCOCCNc1ncnc2c1cnn2-c1ccc(Cl)cc1	-11	-3%	32µM*	-2	14	-8
O=[N+]([O-])c1cn(-c2nc(-c3ccco3)cc(C(F)(F)F)n2)cn1	15	8%	-4%	5	0	10
Cc1ccc(-n2ncc3c(NCCc4ccccc4)ncnc32)cc1C	nt	nt	28µM*	nt	nt	nt
CCCCOc1ccc(Cn2c(=O)sc3ccccc32)cc1	nt	nt	-1%	nt	nt	nt
Nc1ccc(C(=O)Nc2ccc(OC(F)(F)C(F)F)c(NC(=O)c3ccc(N)cc3)c2)cc1	8	-9%	16µM*	16	0	6
COc1ccc(Cl)cc1NC(=O)C(C)N1CCN(C/C=C/c2ccccc2)CC1 (configuration not stated)	-1	-2%	-3%	-75*	4	-93*
COc1ccccc1-c1nnc(NC(=O)C(C)Sc2nncn2C)s1 (configuration not stated)	?	1%	-5%	-2	-4	14
OCC1OC(Nc2ccccc2C=NO)C(O)C1O (configuration not stated)	nt	nt	-12%	-5	nt	1
CN(CCC#N)S(=O)(=O)c1ccc2[nH]cc(C(=O)NCCc3ccccc3)c(=O)c2c1	-10	-8%	28µM*	-10	22	-3
Cc1cc(=O)oc2cc(Oc3ncccc3[N+](=O)[O-])ccc12	-9	1%	-1%	1	4	-13
CCOC(=O)c1cccnc1SCc1cc(=O)n2ccccc2n1	?	?	32µM*	-24	-1	-1
